A selection: hits, their analogues and other compounds. The true share with any hit is near 5.7%.
KB-V1 cytotox: kills drug-selected multidrug resistant KB-V1 cells. KB-V1 MDR cells viability, CellTiter-Glo, 72 h. Potency, µM (titrated, usually from 46.1 µM), actives largely listed as cytotoxic. 400,000 tested, 3.4% active. AID 1347076; note: potency is the fitted concentration of half-maximal effect; nearly all actives have a fitted effect of over 60% in size
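Luminescent ATP read-out (CellTiter-Glo, 10 min) measures survival of drug-selected KB-V1 MDR cells after 72 h, 37 degrees C compound exposure. Medium: phenol-red-free DMEM, 10% FBS. Values from fitted concentration-response curves.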
Giardia kill: kills Giardia lamblia; Giardia lamblia trophozoite viability; 340,000 tested, 0.15% active; AID 540267; activity change, % at 7.66 µM, hits read low; in the data active = activity change below about -80%; inconclusive = between about -30% and that limit;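 note: parasites exposed to compound for two days anaerobically before the ATP read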
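Each well holds 100 Giardia trophozoites and compound. After two days (48 hrs) at 37 deg C in anaerobic conditions, ATP is quantified by luminescence.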
KB-3-1 tox: kills parental KB-3-1 adenocarcinoma cells | KB-3-1 viability, CellTiter-Glo ATP luminescence, 72 h | Potency, µM (series often up to 46.1 µM), most hits filed as cytotoxic | 400,000 tested, 1.4% active | AID 1347075; note: potency is the fitted concentration of half-maximal effect; nearly all actives have a fitted effect of over 60% in size
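Luminescent ATP read-out (CellTiter-Glo) measures survival of drug-naive KB-3-1 cells after 72 h compound exposure at 37 °C. Titration series was screened from lowest to highest concentration, with DMSO vehicle plates as background controls.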
PI4K2A block: PI4K2A (human) kinase inhibition; 420,000 tested, 0.13% active; activity change, negative = inhibition, % at 76.9 µM; AID 1346378; Q9BTU6; purified PI4K2A, ADP-Glo luminescence, 1 h; stronger effect = lower value; in the data active = activity change below about -50%; inconclusive = mostly about -30% to -49%;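 note: -100% = wells without enzyme as full effect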
Target sequence (Q9BTU6 whole entry, looked up): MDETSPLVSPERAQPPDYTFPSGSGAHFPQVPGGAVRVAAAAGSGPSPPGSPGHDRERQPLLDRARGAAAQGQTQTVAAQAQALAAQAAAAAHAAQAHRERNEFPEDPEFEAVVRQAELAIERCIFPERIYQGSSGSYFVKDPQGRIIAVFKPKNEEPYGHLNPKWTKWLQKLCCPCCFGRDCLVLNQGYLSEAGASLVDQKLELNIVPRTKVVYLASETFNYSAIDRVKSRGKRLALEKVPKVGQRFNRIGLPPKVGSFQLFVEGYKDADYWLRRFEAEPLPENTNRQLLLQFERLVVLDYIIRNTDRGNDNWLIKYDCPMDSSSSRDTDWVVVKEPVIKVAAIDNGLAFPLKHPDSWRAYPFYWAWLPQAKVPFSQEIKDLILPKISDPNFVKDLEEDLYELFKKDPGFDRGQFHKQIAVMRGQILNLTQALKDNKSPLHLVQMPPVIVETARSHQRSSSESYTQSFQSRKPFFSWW
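PI4K2A activity was measured by ADP-Glo luminescence: enzyme (4 ug/mL stock) and phosphatidylinositol (1.2 mM stock) in Tris pH 7.5/MgCl2/EGTA/Triton X-100 buffer were reacted with ATP (300 microM stock) for one hour at ambient temperature.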
A549 tox: kills or reduces viability of A549 cells in Nrf2 counter-screen. A549 ARE-Fluc cells, CellTiter-Fluor viability, 18-24 h. Potency, µM (highest dose often 46 µM), for inactives: at the top dose activity change, negative = cytotoxicity, usual class: inhibitors. 390,000 tested, 0.16% active; note: potency is the fitted concentration of half-maximal effect
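A549 ARE_Fluc cells in 5% FBS OPTI-MEM were exposed to compounds in concentration-response for 18-24 h at 37 deg C. Viability was read by CellTiter-Fluor fluorescence (Ex 405/Em 525) after 30 min, before the luciferase read.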
Nrf2 inh: blocks Nrf2 signaling; Potency, µM (series often up to 46 µM), for the others: at the highest dose activity change, negative = inhibition, hits mostly inhibitors; 360,000 tested, 2.1% active; A549 ARE-Fluc reporter, luciferase luminescence, 18-24 h; AID 504444; note: potency is the fitted concentration of half-maximal effect; nearly all actives have a fitted effect of over 60% in size
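Cells were seeded and rested 2 h, then exposed to compounds for 18-24 h. CellTiter-Fluor was read first as a viability measure. BugLite was added 15 min before the final luminescent read of ARE-luciferase activity in A549 cells.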
Starred values were filed as active, the others as inactive; i = inactive; ? = inconclusive; . = no result given. Unless noted, calls come from the whole dose curve; as a rule, active = well fitted curve in the direction sought with a large enough effect; inconclusive = small, poorly fitted or top-dose-only effect, or another doubt; inactive = no such curve, though single readings can be large; an effect the other way counts as inactive or inconclusive. Unless noted, % is set by controls: 0 for no effect and ±100 for the full control effect.

SMILES	KB-V1 cytotox	Giardia kill	KB-3-1 tox	PI4K2A block	A549 tox	Nrf2 inh
CCCc1nc2ccccc2c(C(=O)OCC(=O)NCc2ccc3c(c2)OCO3)c1CC	i	?	?	2	?	21µM*
CCCCCCCCCCCCCC(=O)Nc1ccc(/C=C/c2ccnc3ccccc23)cc1	i	.	?	.	.	.
CCc1ccc(NC(=O)Nc2ccc3c(c2)N(C)C(=O)CS3)cc1	i	7	i	-2	-11%	16µM*
Cc1cc(C)n(-c2ccc(C(=O)Nc3cccc([N+](=O)[O-])c3)cc2)n1	?	10	i	-1	1%	?
Cc1ccccc1C(=O)Nc1ccccc1N1CCN(C(=O)c2ccccc2)CC1	i	2	i	-4	-5%	-15%
O=C(CNCC1CCCO1)Nc1ccc(N2CCCCCC2)cc1 (configuration not stated)	21µM*	15	i	15	2%	2%
Cc1ccc(C(=O)NCC(=O)NCCSc2ccc(Br)cc2)cc1	?	1	i	2	0%	-1%
Cc1ccc(CN=c2c([N+](=O)[O-])nn(-c3ccc4c(c3)OCCO4)n2O)cc1	?	-87*	i	2	?	?
N/C(=C\c1ccccc1)c1ccncc1	i	.	i	.	.	.
OC(c1ccccc1)(c1ccccc1)C1CCN(CCCOc2ccc(OC(F)(F)F)cc2)CC1	.	.	.	-2	.	.
CCCCNC(=O)NS(=O)(=O)c1ccc(NC(=O)CSc2nnc(-c3cccs3)n2-c2ccc(OC)cc2)cc1	.	.	.	0	.	.
CCCCCCc1cc2cc(C(=O)Nc3ccccc3)c(=O)oc2cc1O	2.3µM*	-10	i	-4	-3%	2%
COC(=O)Nc1nc2ccc(-c3n[nH]c(=O)c4ccccc34)cc2[nH]1	i	10	15µM*	-10	-2%	11%
N#CC1=C(N)C(C#N)(C#N)C(c2ccncc2)C2CN(C(=O)OCc3ccccc3)CC=C12 (configuration not stated)	?	9	?	-7	-16%	23µM*
CCOC(=O)COc1ccc2ccccc2c1/C=C/[N+](=O)[O-]	?	2	18µM*	17	?	?
Cc1cc(C)c(NC(=O)CCn2c(=O)c3cccn3c3ccccc32)c(C)c1	.	.	.	3	?	?
O=C(O)C(CO)N=Cc1c(O)c2ccccc2oc1=O (configuration not stated)	i	-2	i	1	?	6.5µM*
COc1ccccc1NC(=O)c1c(N=Cc2c(O)ccc3ccccc23)cnn1C	?	-6	21µM*	-3	1%	7%
COC(=O)c1cn(NC(=O)Cc2ccc(Cl)c(Cl)c2)c(=O)c2ccccc12	i	1	i	4	1%	14%
C=CC(=O)Nc1cccc(Nc2nc(N[C@H]3CC[C@H](N(C)C)CC3)nc3c2ncn3C(C)C)c1	i	-22	18µM*	-5	2.6µM*	0.58µM*
CC(O)C(NS(=O)(=O)c1ccc(Cl)cc1)C(=O)OCC(=O)c1ccc2c(c1)NC(=O)CO2 (configuration not stated)	?	11	i	4	-4%	10%
COc1cccc(C(=O)Nc2ncc3c(n2)CC(c2ccc(OC)cc2OC)CC3=O)c1 (configuration not stated)	5.2µM*	-1	?	-4	?	.
CN(C)c1ccc(/C=C/c2c3c(nc4ccccc24)CCCC3)cc1	i	.	i	.	.	.
Cc1cc(C)c(S(=O)(=O)c2ccc(Cl)cc2)c(Cl)n1	i	-7	i	1	10%	?
O=[S+]([O-])(/C=C/c1nc(Nc2cc(F)cc(F)c2)c2ncn(CC(F)F)c2n1)c1ccccc1	.	.	.	.	-8%	-14%
